Reference: the supplement of paper PMC10515830
Counter-ions that a name gives are not always drawn.

What was measured:
Details in all cases: 10 µM; exposure time 6 h
[1] = tested on: Danio rerio larvae (5 dpf); assay: difference in excitability vs DMSO (percentage points); higher = more excitable than DMSO
Summary of the method: (§1)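 Wild-type zebrafish larvae at 5 dpf were kept in 96-well plates and exposed for 6 h to 100 µL egg water holding library compound at a final concentration of 10 µM. From 3 h into exposure, the plates were held at 28.5 ℃ and photographed every 6 s through a 3-h programme of moving lines and 100 ms, 400Hz tones. Each behaviour was scored by Z-LaP Tracker, a DeepLabCut model, and averaged over 48 larvae per compound. Every value gives the compound mean minus the vehicle control mean, in percentage points.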

[2] = tested on: Danio rerio larvae (5 dpf); assay: difference in startle response vs DMSO (percentage points); higher = stronger startle than DMSO
Summary of the method: as §1

[3] = tested on: Danio rerio larvae (5 dpf); assay: difference in activity during first hour vs DMSO (percentage points); higher = more activity than DMSO
Summary of the method: as §1

[4] = tested on: Danio rerio larvae (5 dpf); assay: difference in habituation to acoustic stimuli vs DMSO (percentage points); higher = more habituation than DMSO
Summary of the method: as §1

[5] = tested on: Danio rerio larvae (5 dpf); assay: difference in combined optomotor response to red, green and blue moving lines vs DMSO (percentage points); higher = stronger optomotor response than DMSO
Summary of the method: as §1

| SMILES | difference in excitability [1] | difference in startle response [2] | difference in activity during first hour [3] | difference in habituation to acoustic stimuli [4] | difference [5] |
| --- | --- | --- | --- | --- | --- |
| CCOc1cc(CC(=O)N[C@@H](CC(C)C)c2ccccc2N2CCCCC2)ccc1C(=O)O [Repaglinide] | 2.26 | 7.77 | 14.4 | 0.755 | 1.85 |
| Cc1ncc(CO)c(CO)c1O [Pyridoxine] | -7.67 | 5.43 | 7.49 | 4.31 | 4.65 |
| CC(=O)S[C@@H]1CC2=CC(=O)CC[C@]2(C)[C@H]2CC[C@@]3(C)[C@@H](CC[C@@]34CCC(=O)O4)[C@H]12 [Spironolactone] | 2.95 | -1.12 | 0.438 | -0.129 | -0.69 |
| Nc1nc(O)c2ncn(CCC(CO)CO)c2n1 [Penciclovir] | 7.86 | 12.1 | 13.9 | -1.73 | 11.3 |
| CC=CC1=C(C(=O)O)N2C(=O)[C@@H](NC(=O)[C@H](N)c3ccc(O)cc3)[C@H]2SC1 [Cefprozil] | 11.3 | -8.07 | 1.23 | 4.8 | -4.03 |
| C=C1CCN([C@H](C)[C@](O)(Cn2cncn2)c2ccc(F)cc2F)CC1 [Efinaconazole] | 14.8 | -1.57 | -5.8 | -7.46 | 1.58 |
| CC(=O)[C@]1(O)Cc2c(O)c3c(c(O)c2[C@@H](O[C@H]2C[C@H](N)[C@H](O)[C@H](C)O2)C1)C(=O)c1ccccc1C3=O [Idarubicin (hydrochloride)] | 12.5 | -1.2 | -5.02 | 1.34 | -1.01 |
| Cc1nc(Nc2ncc(C(=O)Nc3c(C)cccc3Cl)s2)cc(N2CCN(CCO)CC2)n1 [Dasatinib] | 11.4 | -1.6 | -4.95 | 1.58 | -0.962 |
| CN(C/C=C/C#CC(C)(C)C)Cc1cccc2ccccc12 [Terbinafine (hydrochloride)] | 7.35 | 0.627 | 1.02 | -1.41 | -4.42 |
| Cc1ccc(Nc2nccc(N(C)c3ccc4c(C)n(C)nc4c3)n2)cc1S(N)(=O)=O [Pazopanib] | 3.47 | -4.32 | -7.88 | 0.185 | 1.79 |
| C[C@@H](CN1CC(=O)NC(=O)C1)N1CC(=O)NC(=O)C1 [Dexrazoxane] | 5.16 | 0.825 | -0.0194 | 3.65 | 4.12 |
| Nc1ccn([C@@H]2O[C@H](CO)[C@@H](O)[C@@H]2O)c(=O)n1 [Cytarabine] | 1.17 | -0.992 | -3.96 | -4.77 | 3.66 |
| OC[C@H]1O[C@@H](O[C@@H]2[C@@H](CO)OC(O)(CO)[C@H]2O)[C@H](O)[C@@H](O)[C@H]1O (mixture of isomers) [Lactulose] | 2.43 | -1.72 | -2.1 | -4.39 | -4.94 |
| O=NN(CCCl)C(=O)NCCCl [Carmustine] | -3.21 | 2.25 | 1.68 | 0.0979 | 11.5 |
| CCOc1ccccc1OCCN[C@H](C)Cc1ccc(OC)c(S(N)(=O)=O)c1 [Tamsulosin (hydrochloride)] | 25.5 | 3.47 | -3.28 | 1.9 | 1.52 |
| CC1Cc2ccccc2N1NC(=O)c1ccc(Cl)c(S(N)(=O)=O)c1 (stereo not given) [Indapamide] | 4.58 | 1.23 | 7.09 | -1.64 | 1.06 |

| SMILES | difference in excitability [1] | difference in startle response [2] | difference in activity during first hour [3] | difference in habituation to acoustic stimuli [4] | difference [5] |
| --- | --- | --- | --- | --- | --- |
| CC/C=C\C/C=C\C/C=C\C/C=C\C/C=C\CCCC(=O)OCC [Eicosapentaenoic Acid ethyl ester] | 11.7 | 2.48 | -7.19 | 3.98 | 7.27 |
| Nc1cc(Cl)c(N=C2NCCN2)c(Cl)c1 [Apraclonidine (hydrochloride)] | 8.82 | 7.97 | -13.7 | -0.961 | -2.54 |
| COc1cc2ncnc(Nc3ccc(F)c(Cl)c3)c2cc1NC(=O)/C=C/CN1CCCCC1 | 16.4 | 0.667 | -10.7 | -0.587 | 6.72 |
| O=C1c2c(O)ccc(O)c2C(=O)c2c(NCCNCCO)ccc(NCCNCCO)c21 [Mitoxantrone (hydrochloride)] | 8.92 | -11.2 | -16.2 | -16 | -15.4 |
| Clc1ccc(CSC(Cn2ccnc2)c2ccc(Cl)cc2Cl)cc1 (stereo not given) [Sulconazole (nitrate)] | 11.3 | -12.7 | -17.2 | -12 | -16.4 |
| CCC(=O)OCC(=O)[C@@]1(OC(=O)CC)[C@H](C)C[C@H]2[C@H]3[C@H]([C@@H](O)C[C@@]21C)[C@@]1(C)C=CC(=O)C=C1C[C@H]3Cl [Alclometasone Dipropionate] | 3.59 | 5.9 | -1.03 | -0.676 | 5.42 |
| CC(C)NCC(O)COc1ccc(COCCOC(C)C)cc1 (stereo not given) [Bisoprolol (hemifumarate)] | 2.44 | 8.3 | 0.00157 | 3.42 | -3.86 |
| S=P(N1CC1)(N1CC1)N1CC1 | 0.228 | 0.991 | 4.02 | 0.555 | 1.07 |
| OCCN1C[C@H](O)[C@@H](O)[C@H](O)[C@H]1CO [Miglitol] | 8.03 | 3.24 | -0.913 | -2.04 | 8.24 |
| OCCOc1ccc(/C(=C(/CCCl)c2ccccc2)c2ccccc2)cc1 [Ospemifene] | 6.62 | -3.99 | -12.6 | -8.31 | -16.5 |
| O=C(c1ccc(F)c(F)c1Nc1ccc(I)cc1F)N1CC(O)([C@@H]2CCCCN2)C1 [Cobimetinib] | 22.7 | -2.69 | 0.0371 | 0.214 | 2.37 |
| CCNC(=O)[C@@H]1CCCN1C(=O)[C@H](CCCNC(=N)N)NC(=O)[C@H](CC(C)C)NC(=O)[C@@H](CC(C)C)NC(=O)[C@H](Cc1ccc(O)cc1)NC(=O)[C@H](CO)NC(=O)[C@H](Cc1c[nH]c2ccccc12)NC(=O)[C@H](Cc1c[nH]cn1)NC(=O)[C@@H]1CCC(=O)N1 [Leuprorelin (acetate)] | 16.2 | -0.397 | -3.87 | 1.37 | 4.92 |
| NS(=O)(=O)c1cc(C2(O)NC(=O)c3ccccc32)ccc1Cl (stereo not given) [Chlorthalidone] | -10 | 0.0654 | 5.83 | 3.4 | -3.83 |
| O=C1Cc2cc(CCN3CCN(c4nsc5ccccc45)CC3)c(Cl)cc2N1 [Ziprasidone (hydrochloride hydrate)] | 26.8 | 5.81 | 11.2 | -6.75 | 5.5 |
| C[C@H]1c2cccc(O)c2C(=O)C2=C(O)[C@]3(O)C(=O)C(C(N)=O)=C(O)[C@@H](N(C)C)[C@@H]3[C@@H](O)[C@@H]21 [Doxycycline (hyclate)] | 12.8 | 3.11 | 5.72 | 7.01 | -0.304 |
| Cc1c(O)cccc1C(=O)N[C@@H](CSc1ccccc1)[C@H](O)CN1C[C@H]2CCCC[C@H]2C[C@H]1C(=O)NC(C)(C)C [Nelfinavir (mesylate)] | 17.7 | 0.499 | -23 | 2.82 | -10.2 |
